Values joined by “and” are separate entries in the source; they are usually repeats but may differ in a detail not shown here. Equal entries are not always repeated. About 1,500 (0.58%) of roughly 260,000 compounds were called active. Not shown: some 5% with an inconclusive outcome.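 The calls were made as follows: active = inhibition above a set limit at one or more doses, reproduced on every date tested; inconclusive = results disagree between test dates, or hit never tested in dose response; inactive = the rest.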 The list is a sample of the results. Entries with a potency or affinity are not part of this list.
Target: Virion infectivity factor (Human immunodeficiency virus type 1 group M subtype B (isolate BH10)) + Virion infectivity factor (Human immunodeficiency virus type 1 group M subtype B (isolate BRU/LAI)) + Virion infectivity factor (Human immunodeficiency virus type 1 group M subtype B (isolate PCV12)) + Virion infectivity factor (Human immunodeficiency virus type 1 group M subtype B (isolate HXB2)) + DNA dC->dU-editing enzyme APOBEC-3G (Homo sapiens) (UniProt P69720+P69721+P69722+P69723+Q9HC16)
Experiment: HIV-1 Vif–A3G interaction blockers – biochemical, TR-FRET, GST-Vif 1-94, biotin-A3G peptide, dose response retest, primary screen (AID 1117319);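 also: Vif residues 1-94 fused to GST binding biotinylated APOBEC3G peptide 110-148; 0% = full assay without inhibitor and 100% = GST in place of GST-Vif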
Conditions: TR-FRET GST-Vif / biotin-A3G peptide binding; stronger effect = higher value

Structure (SMILES)	inhibition
COc1ccccc1CNC(=O)CNC(=O)Cn1cnc2ccccc2c1=O	8.94% (inactive)
COC(=O)c1c(NC(=O)C2(C)Cc3ccccc3C(=O)O2)sc2c1CCCC2 (stereo unspecified)	20.6% (inactive)
O=C(Nc1nnc(Cc2ccccc2)s1)C1CCC1	6.12% (inactive)
NC(=O)CN(N=Nc1cccc([N+](=O)[O-])c1)c1cccc([N+](=O)[O-])c1	10.3% (inactive)
COc1ccccc1C(=O)NC(CCSC)C(=O)NNC(=O)c1ccc(F)cc1 (stereo unspecified)	-6.52% (inactive)
CCCN(C(=O)c1cc(S(=O)(=O)N(C)c2ccc(OCC)cc2)ccc1C)C1CCS(=O)(=O)C1 (stereo unspecified)	2.41% (inactive)
Cc1nnc(SCC(=O)Nc2ccccc2)n1CCc1ccccc1	-1.11% (inactive)
CC1(C)CC(NC(=O)C(c2ccccc2)c2ccccc2)CC(C)(C)N1	-4.99% (inactive)
CC1(C)CC(NS(=O)(=O)c2ccccc2)CC(C)(C)N1	13.5% (inactive)
CC(C)(C)c1cc(NC(=O)CCSc2nnc3ccccn23)cc(C(C)(C)C)c1	-5.51% (inactive)
O=C1/C(=C\c2ccc3c(c2)OCO3)CCC/C1=C/c1ccc2c(c1)OCO2	1.07% (inactive)
O=C1CCC/C1=C/Nc1ccc(Cl)cc1	-0.33% (inactive)
O=C1/C(=C/Nc2ccc3c(c2)OCO3)CCc2ccccc21	27.2% (inactive)
O=C1CCCC/C1=C/Nc1ccc(C(=O)O)cc1	28.3% (inactive)
CC(C)(C)NC(=O)Cn1c(=O)c(=O)n(Cc2ccccc2)c2ccc(Cl)cc21	-13.9% (inactive)
NS(=O)(=O)c1ccc(NC(=S)N2CCN(c3ccc(Cl)c(Cl)c3)CC2)cc1	-1.39% (inactive)
Cc1ccc(-n2ncc3c(NCc4cccnc4)ncnc32)cc1C	-0.06% (inactive)
CC(=O)Nc1ccc2c(COC(=O)CC3Sc4ccccc4NC3=O)cc(=O)oc2c1 (stereo unspecified)	-2.31% (inactive)
COCCN(C(=O)COC(=O)CCn1c(C)csc1=O)c1c(N)n(Cc2ccccc2)c(=O)[nH]c1=O	3.17% (inactive)
COC(=O)[C@@H](N)Cc1ccc(O)cc1	1.26% (inactive)
COC(=O)C(N)Cc1ccc(O)c(O)c1 (stereo unspecified)	21.5% (inactive)
CC(NC(=O)Cn1cnnn1)C12CC3CC(CC(C3)C1)C2 (stereo unspecified)	-1.37% (inactive)
O=C(Cc1csc(N2CCOCC2)n1)N/N=C/c1ccc(Cl)cc1Cl	-5.97% (inactive)

Structure (SMILES)	inhibition
O=C(CCN1CCN(c2ccccc2)CC1)N/N=C/c1ccccc1O	-5.36% (inactive)
O=C(Cc1csc(N2CCOCC2)n1)N/N=C/c1ccccc1C(=O)O	6.57% (inactive)
COc1ccc(/C=N/NC(=O)CCN2CCN(c3ccccc3)CC2)c(OC)c1OC	8.69% (inactive)
Cc1cccc(NC(=S)NCc2ccc(F)cc2)c1	-7.76% (inactive)
Cc1nn(C)c(Cl)c1C(=O)NCC(=O)O	-8.59% (inactive)
CCN1CCCC1Cn1cnc2c([nH]c3cccc(Cl)c32)c1=O (stereo unspecified)	32.2% (inactive)
Cc1ccc(S(=O)(=O)n2nc(OC(=O)c3ccco3)cc2N)cc1	7.76% (inactive)
COc1ccc(OC)c(NC(=O)COC(=O)c2ccc(S(=O)(=O)N3CCCCC3)cc2)c1	-4.24% (inactive)
COc1ccc(OCCCC(=O)OC(C)C(=O)Nc2ccc(S(N)(=O)=O)cc2)cc1 (stereo unspecified)	1.05% (inactive)
CC1CCC(NC(=O)c2cc(Cl)nc3ccccc23)CC1 (stereo unspecified)	-9.79% (inactive)
Cc1noc(/C=C/c2ccco2)c1S(=O)(=O)N1CCC(C(=O)N2CCc3ccccc3C2)CC1	26.3% (inactive)
Cc1noc(/C=C/c2ccco2)c1S(=O)(=O)N1CCC(C(=O)N2CCc3ccccc32)CC1	10.8% (inactive)
CCOC(=O)c1c(C)[nH]c(C(=O)CSc2nnnn2-c2ccc(C)cc2)c1C	-6.65% (inactive)
CCOc1cc(C)c(Cl)cc1S(=O)(=O)N(CC)CC	-2.91% (inactive)
CC1CCCN(S(=O)(=O)c2ccc(S(=O)(=O)NC(C)c3cccs3)cc2)C1 (stereo unspecified)	-0.23% (inactive)
CCOc1ccc(NC(=O)CC(=O)Nc2ccc(OCC)cc2)cc1	3.52% (inactive)
COc1ccc(C(=O)NC2c3ccccc3-c3ccccc32)cc1	6.08% (inactive)
Cc1[nH]c2ccccc2c1Cc1nnc(SCC(N)=O)o1	9.95% (inactive)
C=CCSc1nnc(Cc2c(C)[nH]c3ccccc23)o1	12.5% (inactive)
Cc1ccc(CNC(=O)COC(=O)Cn2nc(C)c([N+](=O)[O-])c2C)cc1	2.03% (inactive)
NC(=S)N=Nc1c(O)[nH]c2ccc(F)cc12	14.4% (inactive)
Cc1ccc2[nH]c(O)c(N=NC(N)=S)c2c1	16.9% (inactive)
CNC(=S)NNc1nncc2ccccc12	-3.6% (inactive)

Structure (SMILES)	inhibition
CC(C)n1cnc2c(=S)nc[nH]c21	14.2% (inactive)
O=C(CSc1nnnn1-c1cccc2ccccc12)N1CCOCC1	10.1% (inactive)
CCC(C(=O)O)N1C(=O)/C(=C/c2cccn2C)SC1=S (stereo unspecified)	21.2% (inactive)
CC(/C=C1\SC(=S)N(C(C(=O)O)C(C)C)C1=O)=C\c1ccccc1 (stereo unspecified)	9.15% (inactive)
CC(=C\c1ccccc1)/C=C1/SC(=S)N(C(C(=O)O)C(C)C)C1=O (stereo unspecified)	-2.28% (inactive)
CC(C)C(C(=O)O)N1C(=O)/C(=C/c2cccn2C)SC1=S (stereo unspecified)	5.17% (inactive)
CN(CCC#N)C(=O)COC(=O)c1ccccc1OCc1ccccc1Cl	23.6% (inactive)
CCCCCCOc1ccc(N2C(=O)CC(N(CCc3ccc(S(N)(=O)=O)cc3)C(C)=O)C2=O)cc1 (stereo unspecified)	-1.36% (inactive)
CN1/C(=C/C(=S)NC(=O)C2CCC2)C(C)(C)c2ccccc21	3.95% (inactive)
CCn1c(SCC(=O)NCc2cccs2)nnc1-c1cccs1	2.35% (inactive)
CCN(CC)c1ccc(NC(=O)CCS(=O)(=O)c2cccc3nsnc23)c(C)c1	12.7% (inactive)
Cc1cccc(C)c1NC(=O)CCS(=O)(=O)c1ccc(Br)cc1	-1.3% (inactive)
CCOc1ccccc1NC(=O)CCN1CCN(S(=O)(=O)c2ccc(Br)cc2)CC1	-2.68% (inactive) and -11.1% (inactive)
Cc1cccc(NC(=O)CCS(=O)(=O)c2ccc(Br)cc2)c1	3.92% (inactive)
CCOc1ccc(NC(=O)CCS(=O)(=O)c2ccc(C)cc2)cc1	-2.94% (inactive)
O=C(CCS(=O)(=O)c1ccc(Br)cc1)Nc1ccccc1Cl	24.5% (inactive)
Cc1ccc(S(=O)(=O)CCC(=O)Nc2ccc(Br)cc2)cc1	21.8% (inactive)
CCc1ccc(NC(=O)CCS(=O)(=O)c2ccc(Br)cc2)cc1	11.1% (inactive)
O=C(CN(Cc1ccc(F)cc1)C(=O)CNS(=O)(=O)c1ccccc1)NCc1ccco1	-1.61% (inactive)
CC(=O)N1CCN(S(=O)(=O)c2ccc(Cl)cc2F)CC1	-2.38% (inactive)
CC(C)c1nc(SCC(=O)N2CC(=O)Nc3ccccc32)c2ccccc2n1	-15.6% (inactive)
C#CCOCCOCCOCCNc1nc(N2CCN(C(=O)[C@H](CO)n3cc([C@@H](N)C(C)C)nn3)CC2)nc(N2CCN(C(=O)[C@H](CCC(=O)O)n3cc([C@@H](N)CCCCN)nn3)CC2)n1	19.7% (inactive)
Cc1ccccc1-n1nc2c(c1NC(=O)c1cc3ccccc3o1)CS(=O)(=O)C2	0.92% (inactive)

Structure (SMILES)	inhibition
COc1ccc(F)cc1CN1CCN(C(=O)CCC(=O)Nc2nnc(C(C)C)s2)CC1	1.87% (inactive)
O=C(Nc1cccc(C(F)(F)F)c1)Oc1ccccc1N1CCOCC1	4.5% (inactive)
COc1ccc(Cl)cc1NC(=O)CCS(=O)(=O)c1ccc(C)cc1	0.29% (inactive)
COc1ccc([N+](=O)[O-])cc1NC(=O)CCS(=O)(=O)c1ccc(Br)cc1	23.2% (inactive)
COC(=O)c1ccccc1NC(=O)CCS(=O)(=O)c1ccc(Br)s1	-6.38% (inactive)
Cc1ccccc1NC(=O)CCS(=O)(=O)c1ccc(Br)cc1	19.3% (inactive)
CCNC(=O)CSc1nnc(-c2cc(-c3ccc(Cl)cc3)nc3ccccc23)o1	-0.32% (inactive)
O=C(OCc1cn([C@H]2CN(CC3CCCCC3)[C@@H](c3ccc(Cl)cc3)C[C@@H]2O)nn1)c1ccccc1	-2.33% (inactive)
CC1CCCCC1NC(=O)CSc1nnc(COc2ccc(Cl)cc2)o1 (stereo unspecified)	3.41% (inactive)
Cc1nc(-c2ccc(S(=O)(=O)Nc3ccc(Br)cc3Cl)s2)cs1	-10.4% (inactive)
O=C(NCCCCCCCCCNC(=O)C(F)(F)F)C(F)(F)F	3.63% (inactive)
O=C(NCCCCNC(=O)C(F)(F)F)C(F)(F)F	0.85% (inactive)
O=C(COC(=O)CNC(=O)c1ccc(Br)o1)Nc1ccccc1OC(F)F	6.47% (inactive)
CCOC(=O)COc1nc(-c2ccc(C)cc2)cc(-c2ccco2)c1C#N	-6.28% (inactive)
CCOC(=O)COc1nc(-c2ccccc2)cc(-c2ccco2)c1C#N	4.55% (inactive)
Cc1cccc(CC(Cc2nc3ccccc3[nH]2)c2nc3ccccc3[nH]2)c1 (stereo unspecified)	10.6% (inactive)
Cc1ccc2c(Cl)cc(Cl)c(OCC(=O)Nc3cccc(S(N)(=O)=O)c3)c2n1	-2.21% (inactive)
O=C(N/N=C/C(Br)=C\c1ccccc1)c1ccco1	8.5% (inactive)
Cc1ccc(-c2cc(C(=O)N/N=C/C(Br)=C/c3ccccc3)n[nH]2)o1	27.2% (inactive)
CCOc1ccc(S(=O)(=O)Nc2cccc(C(=O)N3CCN(c4ccccc4O)CC3)c2)cc1	4.44% (inactive)
COC(=O)/C(=N/Nc1ccccc1OC)N1CCCc2ccccc21	14.5% (inactive)
COC(=O)/C(=N/Nc1cccc(C)c1)N1CCCc2ccccc21	24.9% (inactive)
